PubChem BioAssay (Tox21)
Inconclusive results are not listed. Unmarked numbers belong to inactive results. Activity calls are given as the source filed them. Calls come from the whole dose curve; as a rule, active = well fitted cell-killing curve with a large enough effect in the repeat runs; inconclusive = weak or mixed curves; inactive = flat fitted curve, though single readings scatter. Non-standard residues stand in square brackets, D forms with d. Residues, ends and D or L forms follow the SMILES beside them. *: point of attachment. Sta = CC(C)C[C@H](N)[C@@H](O)CC(=O)O; Isovaleryl = CC(C)CC(=O)*

Assay: qHTS assay to identify small molecule antagonists of the estrogen receptor beta (ER-beta) signaling pathway - cell viability counter screen (AID 1259382); note: nearly all actives have a fitted effect of over 55% in size
Conditions: ER-beta-UAS-bla HEK293T viability, CellTiter-Glo luminescence, 16 h; series mostly up to 92.4 µM
Source text: U.S. Tox21 Program National Center for Advancing Translational Sciences [NCATS] NIH Chemical Genomics Center [NCGC] U.S. Environmental Protection Agency [EPA] National Institutes of Environmental Health Sciences [NIEHS] National Toxicology Program [NTP] U.S. Food and Drug Administration [FDA] Tox21 Assay Overview: Estrogen receptor (ER), a nuclear hormone receptor, plays an important role in development, metabolic homeostasis and reproduction. Two subtypes of ER, ER-alpha and ER-beta, have similar expression patterns with some uniqueness in both types. Endocrine disrupting chemicals (EDCs) and their interactions with steroid hormone receptors like ER causes disruption of normal endocrine function. To identify the compounds that inhibit ER signaling, an ER-beta-UAS-bla GripTite cell line (Life Technologies, Madison, WI, USA) containing a beta-lactamase reporter gene under the control of an UAS response element was used to screen Tox21 10K compound library. The cytotoxicity of the Tox21 compound library against the ER-beta-bla cell line was tested in parallel by measuring the cell viability using CellTiter-Glo assay in the same wells.
Tox21 Assay Protocol Summary: ER-beta-UAS-bla HEK293T cells were dispensed at 2,000 cells/4 uL of assay medium containing 2% charcoal stripped FBS per well into black wall/clear-bottom 1536-well plates using a Multidrop Combi (ThermoFisher Scientific, Waltham, MA) dispenser. After the assay plates were incubated at a 37C and 5% CO2 for 6 hr, 23 nL of compounds dissolved in DMSO, positive controls or DMSO only was transferred to the assay plate by a Pintool station (Kalypsys, San Diego, CA), followed by addition of 1 uL (1nM as final concentration) of 17-beta-estradiol (E2) in assay medium using a Flying Reagent Dispenser (FRD, Aurora Discovery, San Diego, CA). The plates were incubated at 37C and 5% CO2 for 16 hr. Then 1 uL of LiveBLAzer B/G FRET substrate was added using a Flying Reagent Dispenser, the plates were incubated at room temperature for 2 hours, and fluorescence intensity was measured by an Envision plate reader (PerkinElmer, Shelton, CT). For cell viability readout that measures cytotoxicity, 4 uL/well of CellTiter-Glo reagent was added into the assay plates using a FRD. After 30 min incubation at room temperature, the luminescence intensity in the plates was measured using a ViewLux (PerkinElmer) plate reader.
% is set by controls: 0 for no effect and ±100 for the full control effect.

Question: With `C[C@@H]1CC[C@@]2(OC1)O[C@H]1C[C@H]3[C@@H]4CC[C@H]5C[C@@H](O)CC[C@]5(C)[C@H]4CC(=O)[C@]3(C)[C@H]1[C@@H]2C` as the compound, how does the activity change, negative = cytotoxicity read?
Answer: Its activity change, negative = cytotoxicity is 3.19% [at 8.39 µM].

Question: For `COc1ccc2cc(CCC(C)=O)ccc2c1`, which outcome is on record?
Answer: The outcome was “inactive”.

Question: For `N=C(N)N`, which outcome is on record?
Answer: Its outcome is “inactive”.

Question: With `CC(C)CC(=O)N[C@H](C(=O)N[C@H](C(=O)N[C@@H](CC(C)C)[C@@H](O)CC(=O)N[C@@H](C)C(=O)N[C@@H](CC(C)C)[C@@H](O)CC(=O)O)C(C)C)C(C)C` (Isovaleryl-VV[Sta]A[Sta]-OH) as the compound, how does the outcome read?
Answer: Its outcome is “inactive”.

Question: For `Cc1ccc(NC(N)=O)cc1`, which outcome is on record?
Answer: The outcome was “inactive”.

Question: For `C=CC(=O)OCC[N+](C)(C)C`, which outcome is on record?
Answer: Its outcome is “inactive”.

Question: Which outcome does the source give for `C[C@@H](CN1CC(=O)NC(=O)C1)N1CC(=O)NC(=O)C1` here?
Answer: Its outcome is “inactive”.

Question: With `CCCCC(CC)COC(=O)CC#N` (stereo not given) as the compound, how does the outcome read?
Answer: Its outcome is “inactive”.

Question: With `CC(C)(C)c1ccc(N)cc1` as the compound, how does the outcome read?
Answer: Its outcome is “inactive”.

Question: For `O=c1c(O)c(O)c1=O`, which outcome is on record?
Answer: The outcome was “inactive”.

Question: For `CC(O)C(CO)C(C)O` (stereo not given), which outcome is on record?
Answer: The outcome was “inactive”.

Question: With `C=CCON/C(CCC)=C1\C(=O)CC(C)(C)C(C(=O)OC)=C1O` as the compound, how does the outcome read?
Answer: The outcome was “inactive”.

Question: With `COc1cc(NS(=O)(=O)c2ccc(N)cc2)ncn1` as the compound, how does the outcome read?
Answer: Its outcome is “inactive”.

Question: For `CN(C)CCc1c[nH]c2ccc(C[C@H]3COC(=O)N3)cc12`, which outcome is on record?
Answer: The outcome was “inactive”.

Question: With `CC(C)CC(O)Cc1ccccc1` (stereo not given) as the compound, how does the outcome read?
Answer: The outcome was “inactive”.

Question: With `CC/C=C\CCCCCCCCCCOC(C)=O` as the compound, how does the outcome read?
Answer: Its outcome is “inactive”.

Question: With `NNC(=O)CCCCC(=O)NN` as the compound, how does the outcome read?
Answer: Its outcome is “inactive”.

Question: Which outcome does the source give for `CC(C)(C)OC=O` here?
Answer: Its outcome is “inactive”.

Question: With `CCCCS` as the compound, how does the outcome read?
Answer: Its outcome is “inactive”.

Question: With `CC(C)(C)c1ccc(C(=O)CCCCl)cc1` as the compound, how does the outcome read?
Answer: Its outcome is “inactive”.

Question: With `C=CCN1CCc2nc(N)sc2CC1` as the compound, how does the outcome read?
Answer: Its outcome is “inactive”.

Question: With `NCC1CCC(C(=O)Oc2ccc(CCC(=O)O)cc2)CC1` (stereo not given) as the compound, how does the outcome read?
Answer: Its outcome is “inactive”.

Question: For `CC(=O)Oc1ccc(C(C)=O)cc1`, which outcome is on record?
Answer: The outcome was “inactive”.

Question: With `Clc1cc(Cl)c(Cl)c(Cl)c1Cl` as the compound, how does the outcome read?
Answer: Its outcome is “inactive”.

Question: Which outcome does the source give for `O=S(=O)(O)CC(O)CCl` (stereo not given) here?
Answer: Its outcome is “inactive”.

Question: For `CC1(C)CC(N)CC(C)(C)N1`, which outcome is on record?
Answer: The outcome was “inactive”.

Question: With `O=C[C@@H](O)[C@H](O)[C@H](O)CO` as the compound, how does the outcome read?
Answer: Its outcome is “inactive”.

Question: For `O=C(O)COc1ccc2ccccc2c1`, which outcome is on record?
Answer: The outcome was “inactive”.

Question: Which outcome does the source give for `CC(=O)OC1CCC(C(C)(C)C)CC1` (stereo not given) here?
Answer: Its outcome is “inactive”.

Question: With `CC(C)(C)C(=O)CC(=O)C(C)(C)C` as the compound, how does the outcome read?
Answer: The outcome was “inactive”.

Question: Which outcome does the source give for `CC(=O)Nc1ccc(OCCOCCOc2ccc(NC(C)=O)cc2)cc1` here?
Answer: Its outcome is “inactive”.

Question: For `CCN1CCN(C(=O)N[C@@H](C(=O)N[C@@H]2C(=O)N3C(C(=O)O)=C(CSc4nnnn4C)CS[C@H]23)c2ccc(O)cc2)C(=O)C1=O`, which outcome is on record?
Answer: Its outcome is “inactive”.

Question: For `CC(=O)Nc1ccc(S(=O)(=O)Nc2cc(C)on2)cc1`, which outcome is on record?
Answer: The outcome was “inactive”.

Question: For `N=C(N)N1CCc2ccccc2C1`, which activity change, negative = cytotoxicity is on record?
Answer: Its activity change, negative = cytotoxicity is 8.18% [at 8.39 µM].

Question: Which outcome does the source give for `CCCCc1ccc(Cl)cc1` here?
Answer: The outcome was “inactive”.

Question: Which outcome does the source give for `COc1ccc(Cl)cc1C` here?
Answer: Its outcome is “inactive”.

Question: Which outcome does the source give for `CCCCCCC(O)CO` (stereo not given) here?
Answer: Its outcome is “inactive”.

Question: With `CCOc1ccccc1OCCN[C@H](C)Cc1ccc(OC)c(S(N)(=O)=O)c1` as the compound, how does the outcome read?
Answer: The outcome was “inactive”.

Question: With `CCOC(=O)c1ccc(N(C)C)cc1` as the compound, how does the outcome read?
Answer: The outcome was “inactive”.

Question: For `Nc1cc(S(=O)(=O)O)ccc1O`, which outcome is on record?
Answer: Its outcome is “inactive”.
